Screening data deposited in PubChem BioAssay by National Center for Advancing Translational Sciences (NCATS).
VACV Venus inh: vaccinia inhibition (Venus reporter); Vaccinia virus Venus reporter expression, fluorescence; Potency, µM (titrated, usually from 36.5 µM), for the others: at the highest dose activity change, negative = inhibition, actives largely listed as inhibitors; 330,000 tested, 0.46% active; AID 720580; calls by dose curve; tested in A549 cells; further: on the % scale 0 is the no-effect control and ±100 the full control effect; nearly all actives have a fitted effect of over 30% in size
NS1 inh: inhibitors of influenza NS1 protein function; Potency, µM (doses to about 46.1 µM), inactives show top-dose activity, positive = more growth; 270,000 tested, 0.4% active; calls by dose curve; further: actives are rising curves; nearly all actives have a fitted effect of over 50% in size
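In this qHTS, NS1 from influenza A is expressed in budding yeast, where it slows growth. Cells are switched from glucose to 2% galactose medium (pH 6.0, -URA), treated with compound, and growth recovery is read at OD600.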
VACV mCherry inh: inhibitors of vaccinia virus infection (mCherry reporter signal); Vaccinia virus mCherry reporter infection, fluorescence; Potency, µM (titrated, usually from 36.5 µM), inactives show top-dose activity change, negative = inhibition, usual class: inhibitors; 310,000 tested, 0.63% active; AID 720579; calls by dose curve; tested in A549 cells; further: on the % scale 0 is the no-effect control and ±100 the full control effect; nearly all actives have a fitted effect of over 35% in size
Pf growth 48h: P. falciparum growth inhibition at 48 hours (one generation); P. falciparum luciferase growth in erythrocytes, 48 h; Potency, µM (series often up to 28.7 µM), for inactives: top-dose activity change, negative = inhibition, most hits filed as inhibitors; 310,000 tested, 5.9% active; further: on the % scale 0 is the no-effect control and ±100 the full control effect
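Cell-based growth assay: transgenic P. falciparum expressing firefly luciferase, cultured in red cells within RPMI 1640 containing 0.5% w/v Albumax, 24 mM bicarbonate and gentamycin. A drop in luciferase activity indicates inhibition.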
HCV inhibitor: HCV inhibition | Potency, µM (series often up to 41.8 µM), without a hit: at the highest dose activity change, negative = inhibition, usual class: inhibitors | Huh7.5.1 HCVcc-Cre infection, luciferase reporter, 44 h | 340,000 tested, 3.4% active; further: on the % scale 0 is the no-effect control and ±100 the full control effect
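Compounds are dispensed onto cells plated 4 h earlier at 1,000 per well, with HCVcc-Cre virus (about 0.5 moi) added next. Following 44 h of culture, luminescent signal is measured for 15 sec after 15 min with substrate at room temperature.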
Pf growth 96h: P. falciparum growth inhibition at 96 hour, primary screen for plastid delayed-death inhibitors. P. falciparum luciferase reporter growth, 96 h. Potency, µM (series often up to 28.7 µM), for the others: top-dose activity change, negative = inhibition, actives largely listed as inhibitors. 320,000 tested, 6.9% active. AID 504834; further: on the % scale 0 is the no-effect control and ±100 the full control effect
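Cell-based qHTS: luciferase-tagged P. falciparum in erythrocytes (2% hematocrit, 0.05% parasitemia final) incubated with compounds for 96 hours, 37 C, 5% CO2; luciferase detection reagent then added and luminescence measured.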
Numbers without * were called inactive; i = inactive; ? = inconclusive; / = no result given; [ ] = dose if it differs, or a comment. A selection: hits, their analogues and other compounds. The true share with any hit is near 11%. Unless noted, the call rests on the fitted dose curve; in most records, active means well fitted inhibition curve with a large enough effect; inconclusive means small, poorly fitted or top-dose-only effect, or another doubt; inactive means no such curve, though single readings can be large or run the other way. Potency means the concentration at half of the fitted maximal effect.

SMILES	VACV Venus inh	NS1 inh	VACV mCherry inh	Pf growth 48h	HCV inhibitor	Pf growth 96h
CCCCNc1c(-c2cccc(-c3ccc(OC)cc3)c2)nc2cc(C)ccn12	?	/	?	/	11µM*	/
COCCN(CCOC)S(=O)(=O)c1ccc(NC(=O)c2cnccn2)cc1	/	26%	/	8.3µM*	11%	9%
COc1ccc(C2CC(c3cccc(Cl)c3)n3nc(N)nc3N2)cc1 (configuration not stated)	-3%	8%	-3%	10%	-13%	9.3µM*
COc1ccc(-c2cc(-c3ccccc3)c(C#N)c(S(C)=O)n2)cc1 (configuration not stated)	/	-6%	/	/	22µM*	9%
Fc1ccc(NC(=S)Nc2nccs2)cc1	/	/	/	13µM*	?	0.29µM*
O=C(COC(=O)c1ccc(CNS(=O)(=O)c2ccc(F)c(Cl)c2)cc1)NC1CCCCCCC1	0%	4%	-15%	-2%	5%	?
O=C1C(Cl)=C(N2CCC(C(=O)O)CC2)C(=O)c2ccccc21	/	6%	/	12µM*	-3%	12µM*
CC(C)(C)[C@H](N)C(=O)N[C@H]1CCC2C3CC=C4C[C@@H](O)CC[C@]4(C)C3CC[C@@]21C (some centres not stated)	?	/	?	/	11µM*	/
N#Cc1cnn(-c2nc(SCc3ccccc3)nc3sc4c(c23)CCCC4)c1N	/	8%	/	13%	0%	?
CC(OC(=O)C12CC3CC(CC(O)(C3)C1)C2)C(N)=O (configuration not stated)	-2%	/	0%	35%	-8%	25%
CC1C=CCC2C(=O)N(c3ccccc3OC(=O)c3ccco3)C(=O)C12 (configuration not stated)	/	2%	/	40%	7%	-9%
Cc1ccc(C)c(S(=O)(=O)NCC(c2ccc3c(c2)OCO3)N2CCOCC2)c1 (configuration not stated)	-14%	/	i	-17%	23%	?
O=C1CCCc2nc(N3CCN(C(=O)c4ccco4)CC3)ncc21	-9%	14%	-8%	126%	10%	9.3µM*
COCCN(CC1CCCN(C2Cc3ccccc3C2)C1)C(=O)CCSC (configuration not stated)	/	-5%	/	17%	-5%	-26%
CCC(=O)N1CCc2cc(S(=O)(=O)NCCN3CCC(C)CC3)ccc21	-11%	?	-9%	/	-9%	1.7µM*
NC(=S)N/N=C/c1ccc(C23CC4CC(CC(C4)C2)C3)cc1	-19%	0%	-10%	2.6µM*	?	?
CC(C)CC(=O)NS(=O)(=O)c1ccc(N)cc1	25%	5%	/	27%	1%	5%
Cc1cc(Cl)c(S(N)(=O)=O)cc1OCC(=O)NC1CCCCC1	-7%	21%	-12%	41%	19%	-18%
COc1ccc(NS(=O)(=O)c2cc(NC(=O)C3CCCO3)ccc2N2CCCC2)cc1 (configuration not stated)	-3%	-4%	i	-3%	11%	-23%
COc1ccc(NC(=O)c2ccccc2SC)cc1	-13%	-2%	i	48%	19%	-21%
O=C(NCCN1CCOCC1)c1ccc2c(c1)N(Cc1ccc(F)cc1)C(=O)c1ccccc1S2(=O)=O	/	-4%	/	?	-1%	?
CCN(C(=O)c1cnc(NC(C)C)cc1C(F)(F)F)c1ccc(Cl)cc1Cl	0%[7.34 µM]	-5%	-12%[7.34 µM]	2.9µM*	10µM*	12µM*
COC(=O)c1ccc(COc2ccc(/C=C(\C#N)c3nc4ccccc4[nH]3)cc2OC)o1	-9%	17%	-14%	1.3µM*	-24%	?
CCn1cc(C(=O)NCc2ccc3c(c2)OCO3)c(=O)c2cc(F)c(N3CCN(C(=O)c4ccco4)CC3)cc21	13µM*	-3%	11µM*	8.3µM*	?	/
O=C(Cc1cccs1)N/N=C/C=C/c1ccco1	-12%	1%	-10%	92%	-2%[0.335 µM]	?
SMILES	VACV Venus inh	NS1 inh	VACV mCherry inh	Pf growth 48h	HCV inhibitor	Pf growth 96h
Cc1ccc(NC(=O)c2ccc(S(=O)(=O)N3CCCCC3)cc2)cc1	/	0%	/	?	5%	12µM*
CCOc1ccc(S(=O)(=O)N2CCN(C(=O)c3cc(S(=O)(=O)N4CCOCC4)ccc3C)CC2)cc1	-28%	/	-6%	8.3µM*	6%	3.7µM*
COc1ccc([C@@H]2[C@@H]3C(=O)N(C(C)(C)C)C(=O)[C@@H]3[C@]3(Cc4ccccc4)C(=O)N(c4ccc(OC)cc4)C(=O)N23)cc1	-7%	/	-1%	?	-5%	?
CN(CC(=O)Nc1ccc(F)c(F)c1F)C(=O)C1CCC1	-8%	/	-18%	-14%	?	17%
CCOc1ccc(CCNC(=O)c2cc(=O)[nH]c3ccc(S(=O)(=O)N4CCCCC4C)cc23)cc1OCC (configuration not stated)	-7%[7.34 µM]	/	-1%[7.34 µM]	/	/	/
CCCCn1c(/N=C/c2cc(OC)ccc2O)nc2ccccc21	3.5µM*	3%	?	-9%	-5%	11%
NC12CC3CC(C1)CC(CC(=O)O)(C3)C2	8%	/	9%	0%	26%	4%
O=C(NCC(c1cccs1)N1CCOCC1)c1ccccc1NS(=O)(=O)c1cc([N+](=O)[O-])ccc1Cl (configuration not stated)	-9%	25%	-6%	?	6%	13µM*
O=C1C(c2ccc(F)cc2)N(Cc2ccc3c(c2)OCO3)C(=O)CN1C1CCCCCC1 (configuration not stated)	/	-1%	/	/	-10%	-5%
CC(=O)Nc1ccc(S(=O)(=O)N2c3ccccc3NC(=O)CC2C)c(Cl)c1 (configuration not stated)	2%[7.34 µM]	-2%	i[7.34 µM]	2.1µM*	14%	0%
COc1ccc(-c2ocnc2C(=O)Nc2ccc(N3CCOCC3)cc2N2CCOCC2)cc1OC	-15%	16%	?	8.3µM*	?	38%
O=C(CSCc1ccc(Cl)cc1Cl)Nc1nccs1	/	-6%	/	?	6%	?
CN1CCc2c(c3ccccc3n2C)C1	-4%	-6%	-11%	46%	-16%	?
CC(C)[C@]1(c2ccc(Cl)cc2)ON(c2ccccc2C(F)(F)F)C1=O	/	/	/	1.9µM*	-18%	1.7µM*
CCOC(=O)C1CCCN(C(=O)c2ccc(S(=O)(=O)Nc3ccccc3OC)cc2)C1 (configuration not stated)	/	/	/	12µM*	-23%	?
COc1cccc(Cn2c(NCc3cccnc3)nc3c2c(=O)n(C)c(=O)n3C)c1	?	4%	4.5µM*	?	5%	?
CN(Cc1nc(-c2cccnc2)no1)S(=O)(=O)c1ccc2ccccc2c1	-5%	-64%	i	18%	13%	10%
CCCC(=O)Nc1ccc(C(=O)N/N=C/c2ccc([N+](=O)[O-])o2)cc1	?	2%	?	-92%	?	1.7µM*
O=C(Nc1ccccc1N1CCOCC1)c1cccc(S(=O)(=O)N2CCOCC2)c1	/	/	/	?	12%	4.7µM*
CCOC(=O)Cc1csc(NC(=O)CN2CCOCC2)n1	-20%	?	-14%	?	-4%	9.3µM*
CC(=O)NCCNc1nc2c(-c3ccc(C)cc3)nnn2c2ccccc12	3%	/	9%	/	/	/
CCCCc1cc(=O)oc2cc(C)cc(OCC(=O)NCCN3CCOCC3)c12	/	4%	/	?	-7%	?
O=C(C1=C[C@H](c2csc3ccccc23)C[C@H](OCCCCO)O1)N1CCN(Cc2ccccc2)CC1	-17%	-8%	?	3.7µM*	-4%	2.3µM*
CCN(CC)CCCN(C(=O)c1ccc(OC)cc1)c1nc(-c2ccc(OC)cc2)cs1	-24%	-21%	-13%	1.3µM*	?	-29%
